In ChEMBL document CHEMBL3988442, “University of Dundee, Small-Polar-MMV Screening Library” (2021):

system: Trypanosoma cruzi; experiment: Trypanosoma cruzi phosphomannomutase and mannose-1-phosphate guanylyltransferase assay; assay type: functional; design: scale not given: direction of the effect not stated beside the values; conditions: 10 µM

Structure (SMILES)	Percent Effect [%]
CC(=O)N1CCCN(C(=O)NCCc2cc(Cl)cc(Cl)c2)CC1	-2.77
CC(NC(=O)NCCCN(C)S(C)(=O)=O)c1ccncc1 (stereo not drawn)	-2.77
COc1cc(C(=O)N2CCC(c3n[nH]c(C4CC4)n3)CC2)ccc1C	-1.33
Cc1cc2n(n1)CC(CNCc1cnn(-c3ccccc3)c1)CN2 (stereo not drawn)	2.26
Cc1nc(O)cc(C2CCN(Cc3cccc(F)c3F)C2)n1 (stereo not drawn)	1.19
CCn1ccnc1CN1CCN(Cc2ccc(C#N)cc2)CC1	9.96
O=C(CC1CCCC1)N1CCCC1c1nc(O)cc(-c2ccccn2)n1 (stereo not drawn)	-0.395
CC(C)NC(=O)c1ccc2c(c1)nc1n2CCN(C(C)C)C1	-5.11
CN(C)C(=O)CC1CC2(CCNCC2)c2cc(F)ccc21 (stereo not drawn)	-6.35
COc1cccc(COCC(=O)N2CCCC(c3cc(C)[nH]n3)C2)c1 (stereo not drawn)	-2.92
Cc1ccccc1C(=O)N1CCOC2(CNCCOC2)C1 (stereo not drawn)	-2.51
CC(C)n1ccnc1CN1CCCN(C(=O)COC2CCCC2)CC1	-1.74
OC[C@H]1CC[C@]2(CC1)CN(Cc1ccccc1F)Cc1ccccc1O2	4.15
Cc1nc(CN2C[C@@H]3CN(C(=O)c4cnccn4)C[C@@H]3C2)cs1	-1.79
c1ccc(-c2noc(CNC3CCc4ncnn4C3)n2)nc1 (stereo not drawn)	-4.74
CCN1CC(C(=O)NC(C)(C)CNC(=O)OC(C)(C)C)CC1=O (stereo not drawn)	-1.66
CC(Cn1cccn1)NC(=O)Nc1ccc(F)cc1 (stereo not drawn)	-5.15
Cc1nc2cc(O)nn2c(C)c1CCC(=O)N(C)Cc1cscn1	8.08
CCc1ncc(CNC2CC(=O)N(CCc3cccc(Cl)c3)C2)cn1 (stereo not drawn)	7.54
CC(C)n1c(C2CCCN(CCS(C)(=O)=O)C2)nc2ccccc21 (stereo not drawn)	0.586

Structure (SMILES)	Percent Effect [%]
O=C(Cc1ccc2c(c1)OCCO2)N1CCCC(n2cccn2)C1 (stereo not drawn)	1.08
Cc1nc(C)n(C2CCCN(C(=O)c3sccc3C3CC3)C2)n1 (stereo not drawn)	-5
Cc1ccc2c(n1)N(CCn1cccn1)CCN(C(=O)CC1CC1)C2	-4.4
Cc1nc(CNC(C)c2ccc(OCC(=O)NC3CC3)cc2)cs1 (stereo not drawn)	-2.15
CN(CCC#N)C(=O)CCOc1cccc(F)c1	-0.876
COc1cccc(CNC(=O)CN2CCCCC2Cn2cccn2)c1 (stereo not drawn)	4.6
CN1CC(=O)N(c2cnn(C)c2)CC12CCN(Cc1nccn1C)C2 (stereo not drawn)	-4.17
COc1ncccc1NC(=O)N1CCC(CN2CCOCC2)CC1	5.55
CC(=O)NC(C)(C)C(=O)Nc1ncc(Cc2ccc(C)c(F)c2)s1	8.51
Cc1cccc(COC[C@]23COC[C@H]2CN(C(=O)c2ccsc2)C3)n1	1.95
COCc1noc(C2(c3ccc(OC)cc3)CCOCC2)n1	-0.386
CC(=O)Nc1cccc(C(=O)Nc2cnc3n2CCCC3)c1	-1.46
O=C(NCCOc1ccc2c(c1)OCO2)C1CC(=O)N(CC2CC2)C1 (stereo not drawn)	6.82
CN(C)c1cncc(C2CCN(CCO)CC2)n1	-2.96
COc1ccc(OCC(=O)NS(=O)(=O)c2cc(F)ccc2F)cc1	-3.28
Cc1nn(C)c(N(C)C)c1CNCc1cccnc1-n1cncn1	-4.21
COc1ccc(CN2C[C@@H]3COC[C@]3(COc3cccnc3)C2)cc1	3.12
O=C(NCCN1CCC(c2cccs2)CC1)c1ccccc1C(F)(F)F	5.09
Cc1nc(CN2CCCC(N(C)Cc3c(C)noc3C)C2)no1 (stereo not drawn)	9.7

biological target: T1, Arginase-2, mitochondrial (Homo sapiens) (UniProt P78540); experiment: in vitro enzyme assay to detect the production of urea directly proportional to the activity of Arginase II; assay type: functional; design: scale not given: in the data most compounds retested in dose-response had high values; conditions: 33.3 µM
T1 sequence (whole entry): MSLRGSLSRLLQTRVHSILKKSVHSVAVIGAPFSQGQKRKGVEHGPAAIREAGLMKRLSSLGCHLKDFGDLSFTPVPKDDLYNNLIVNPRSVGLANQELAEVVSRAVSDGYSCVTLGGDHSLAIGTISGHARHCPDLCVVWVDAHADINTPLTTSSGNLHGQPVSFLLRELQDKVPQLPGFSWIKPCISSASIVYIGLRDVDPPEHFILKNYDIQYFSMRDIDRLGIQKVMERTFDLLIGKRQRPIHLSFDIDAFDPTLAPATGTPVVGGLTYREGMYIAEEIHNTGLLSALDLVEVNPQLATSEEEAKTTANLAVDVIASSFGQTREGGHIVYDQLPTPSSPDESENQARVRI

Structure (SMILES)	Percent Effect [%]
CC(=O)N1CCCN(C(=O)NCCc2cc(Cl)cc(Cl)c2)CC1	7.1
CC(NC(=O)NCCCN(C)S(C)(=O)=O)c1ccncc1 (stereo not drawn)	5.38
COc1cc(C(=O)N2CCC(c3n[nH]c(C4CC4)n3)CC2)ccc1C	2.37
Cc1cc2n(n1)CC(CNCc1cnn(-c3ccccc3)c1)CN2 (stereo not drawn)	4.21
Cc1nc(O)cc(C2CCN(Cc3cccc(F)c3F)C2)n1 (stereo not drawn)	-3.94
CCn1ccnc1CN1CCN(Cc2ccc(C#N)cc2)CC1	-4.6
O=C(CC1CCCC1)N1CCCC1c1nc(O)cc(-c2ccccn2)n1 (stereo not drawn)	-4.41
CC(C)NC(=O)c1ccc2c(c1)nc1n2CCN(C(C)C)C1	-13.2
CN(C)C(=O)CC1CC2(CCNCC2)c2cc(F)ccc21 (stereo not drawn)	-2.23
COc1cccc(COCC(=O)N2CCCC(c3cc(C)[nH]n3)C2)c1 (stereo not drawn)	-0.401
Cc1ccccc1C(=O)N1CCOC2(CNCCOC2)C1 (stereo not drawn)	-1.43
CC(C)n1ccnc1CN1CCCN(C(=O)COC2CCCC2)CC1	-2.8
OC[C@H]1CC[C@]2(CC1)CN(Cc1ccccc1F)Cc1ccccc1O2	2.55
Cc1nc(CN2C[C@@H]3CN(C(=O)c4cnccn4)C[C@@H]3C2)cs1	-2.79
c1ccc(-c2noc(CNC3CCc4ncnn4C3)n2)nc1 (stereo not drawn)	1.66
CCN1CC(C(=O)NC(C)(C)CNC(=O)OC(C)(C)C)CC1=O (stereo not drawn)	4.22
CC(Cn1cccn1)NC(=O)Nc1ccc(F)cc1 (stereo not drawn)	1.77
Cc1nc2cc(O)nn2c(C)c1CCC(=O)N(C)Cc1cscn1	-4.73
CCc1ncc(CNC2CC(=O)N(CCc3cccc(Cl)c3)C2)cn1 (stereo not drawn)	-3.59
CC(C)n1c(C2CCCN(CCS(C)(=O)=O)C2)nc2ccccc21 (stereo not drawn)	13.8

Structure (SMILES)	Percent Effect [%]
O=C(Cc1ccc2c(c1)OCCO2)N1CCCC(n2cccn2)C1 (stereo not drawn)	2.74
Cc1nc(C)n(C2CCCN(C(=O)c3sccc3C3CC3)C2)n1 (stereo not drawn)	1.9
Cc1ccc2c(n1)N(CCn1cccn1)CCN(C(=O)CC1CC1)C2	1.74
Cc1nc(CNC(C)c2ccc(OCC(=O)NC3CC3)cc2)cs1 (stereo not drawn)	-8.82
CN(CCC#N)C(=O)CCOc1cccc(F)c1	-4.73
COc1cccc(CNC(=O)CN2CCCCC2Cn2cccn2)c1 (stereo not drawn)	-0.21
CN1CC(=O)N(c2cnn(C)c2)CC12CCN(Cc1nccn1C)C2 (stereo not drawn)	-0.399
COc1ncccc1NC(=O)N1CCC(CN2CCOCC2)CC1	17.7
CC(=O)NC(C)(C)C(=O)Nc1ncc(Cc2ccc(C)c(F)c2)s1	-2.37
Cc1cccc(COC[C@]23COC[C@H]2CN(C(=O)c2ccsc2)C3)n1	27.9
COCc1noc(C2(c3ccc(OC)cc3)CCOCC2)n1	2.86
CC(=O)Nc1cccc(C(=O)Nc2cnc3n2CCCC3)c1	3.53
O=C(NCCOc1ccc2c(c1)OCO2)C1CC(=O)N(CC2CC2)C1 (stereo not drawn)	0
CN(C)c1cncc(C2CCN(CCO)CC2)n1	-3.94
COc1ccc(OCC(=O)NS(=O)(=O)c2cc(F)ccc2F)cc1	-3.33
Cc1nn(C)c(N(C)C)c1CNCc1cccnc1-n1cncn1	3.23
COc1ccc(CN2C[C@@H]3COC[C@]3(COc3cccnc3)C2)cc1	-0.417
O=C(NCCN1CCC(c2cccs2)CC1)c1ccccc1C(F)(F)F	17.7
Cc1nc(CN2CCCC(N(C)Cc3c(C)noc3C)C2)no1 (stereo not drawn)	-0.21
